PubChem BioAssay AID588382 (National Center for Advancing Translational Sciences (NCATS), 2011)
The whole screen tested about 1,300 compounds, of which about 150 (12%) were called active. Not shown: some 30% with an inconclusive outcome. Calls come from the whole dose curve; as a rule, active = well fitted cell-killing curve with a large enough effect; inconclusive = small, poorly fitted or top-dose-only effect, or effect the other way; inactive = flat fitted curve, though single readings scatter. What follows is part of a selection rich in actives, with near analogues and random picks from the rest. Where a call stands in place of a potency, no number is given.

assay: qHTS of small molecules that selectively kill Giardia lamblia: Hit Validation in HepG2 cytotox; settings: cell viability; Potency: HepG2 cytotoxicity; series mostly up to 38.3 µM;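 note: compound exposure lasted overnight at 37 deg C; nearly all actives have a fitted effect of over 55% in size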
How it was run: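 Counterscreen cytotoxicity: ATPLite luminescence (15 min, room temperature) measured in HepG2 cells exposed overnight at 37 deg C to pin-transferred compound (23 nL) after overnight pre-incubation.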
Potency is the fitted concentration of half-maximal effect.

Row | SMILES | Potency
1 | NC(=O)C1CCN(c2ncccc2[N+](=O)[O-])CC1 | inactive
2 | O=C(Nc1cccc(NC(=O)c2ccccc2Cl)c1)c1ccc([N+](=O)[O-])o1 | 2.61 µM (active)
3 | CCN1/C(=C\c2ccc3ccccc3[n+]2CC)Sc2cc(C)ccc21 | 4.65 µM (active)
4 | COc1ccc(C(CNC(=O)c2oc3cc(Br)ccc3c2C)N2CCCCC2)cc1 (centres undefined) | inactive
5 | CC1=NN(c2nc3ccccc3[nH]2)C(=O)/C1=C/N(C)C | 0.927 µM (active)
6 | CC(=O)c1c(C)n([O-])c2ccccc2[n+]1=O | inactive
7 | CCN(CC)CCCC(C)Nc1cc(/C=C/c2ccccc2Cl)nc2cc(Cl)ccc12 (centres undefined) | 2.07 µM (active)
8 | COc1ccc(N2CCCC2)c(NC(=O)c2ccc([N+](=O)[O-])o2)c1 | inactive
9 | CC(=O)Nc1nc(-c2cc([N+](=O)[O-])cs2)cs1 | inactive
10 | C=CCn1c(C)cc(C(=O)COC(=O)c2n[nH]c(=O)c3ccccc23)c1C | inactive
11 | COc1ccc2nc(COC(=O)c3cccc([N+](=O)[O-])c3)c(C(C)=O)[n+]([O-])c2c1 | inactive
12 | O=C(Nc1cccc(S(=O)(=O)N2CCCCC2)c1)c1ccc([N+](=O)[O-])o1 | 11.7 µM (active)
13 | O=C1NCCN1c1ncc([N+](=O)[O-])s1 | inactive
14 | O=C(N/N=C/c1ccc([N+](=O)[O-])o1)c1cn(-c2ccccc2)nc1-c1ccc(F)cc1 | inactive
15 | O=C(O)c1cc2ccccc2c(N=Nc2cccnc2)c1O | inactive
16 | CC1CCN(c2c([N+](=O)[O-])nn(-c3ccc4c(c3)OCCO4)[n+]2[O-])CC1 | inactive
17 | CCCn1c(C)cc(C(=O)COc2ccc(C)nc2[N+](=O)[O-])c1C | inactive
18 | Cc1[nH]n(C2=NCCS2)c(=O)c1N=Nc1cccc(C(F)(F)F)c1 | 4.65 µM (active)
19 | CC(=O)c1sc(NC(=O)c2ccc(C)c(C)c2)nc1C | inactive
20 | Cc1ccc(CN=c2c([N+](=O)[O-])nn(-c3cccc(Cl)c3)n2O)cc1 | inactive
21 | CN(C)C(=O)c1cc([N+](=O)[O-])cc([N+](=O)[O-])c1N(C)C | inactive
22 | O=[N+]([O-])c1nn(-c2ccc3c(c2)OCCO3)n(O)c1=NCCCO | inactive
23 | O=C1c2ccc3c4c(ccc(c24)C(=O)N1CCCCO)C(=O)N(CCCCO)C3=O | 4.14 µM (active)
24 | O=[N+]([O-])c1cc(C(F)(F)F)ccc1Oc1cccnc1[N+](=O)[O-] | inactive

Row | SMILES | Potency
25 | NC(=O)c1oc2ccccc2c1NC(=O)c1ccc([N+](=O)[O-])o1 | 2.61 µM (active)
26 | CCn1cc(-c2cc(C(=O)O)c3ccccc3n2)cn1 | 2.07 µM (active)
27 | O=C(COc1cccnc1[N+](=O)[O-])c1c[nH]c2ccccc12 | inactive
28 | CN(C)C(=O)COC(=O)c1cccc(S(=O)(=O)N2CC3(C)CC2CC(C)(C)C3)c1 (centres undefined) | inactive
29 | O=C(CSc1nnc(NC(=O)c2ccccc2)s1)NCc1ccco1 | 2.07 µM (active)
30 | O=C(Nc1ccc(S(=O)(=O)N2CCCC2)cc1)c1ccc([N+](=O)[O-])o1 | 2.93 µM (active)
31 | COC(=O)c1ccc2cc(OC)cc([N+](=O)[O-])c2n1 | inactive
32 | O=c1/c(=C/c2ccc(O)c([N+](=O)[O-])c2)sc2nc3ccccc3n12 | inactive
33 | CNN/C(N=Cc1ccc([N+](=O)[O-])s1)=N\S(=O)(=O)c1cc(C)c(Cl)cc1SCc1ccccc1 | inactive
34 | O=[N+]([O-])c1cccc(S(=O)(=O)c2ccc(NCCOCCO)c([N+](=O)[O-])c2)c1 | inactive
35 | CC(=O)N1CCN(c2ccc(S(C)(=O)=O)cc2[N+](=O)[O-])CC1 | inactive
36 | O=C1S/C(=C\c2ccc(O)c([N+](=O)[O-])c2)C(=O)N1Cc1cccc([N+](=O)[O-])c1 | inactive
37 | Brc1ccc(CNc2nc3ccccc3n2CCN2CCCCC2)cc1 | inactive
38 | CCc1ccc([C@@H]2CC=C(C(=O)O)[C@H](c3cccc(Cl)c3)N2S(=O)(=O)c2ccc(C)cc2)cc1 | inactive
39 | O=C(Nc1nc2c(Cl)cccc2s1)c1ccc([N+](=O)[O-])o1 | inactive
40 | CN(C(=O)c1ccc(F)c(S(=O)(=O)N2CCOCC2)c1)C1CCCCC1 | inactive
41 | O=C(CSc1ccsc1[N+](=O)[O-])N1CCN(c2ccccn2)CC1 | inactive
42 | CCC(C(=O)OC)n1c(-c2ccccc2)nc2ccccc2c1=O (centres undefined) | inactive
43 | O=C(Nc1ccc2c(c1)OCCO2)c1cc(-c2ccccn2)nc2ccc(Br)cc12 | inactive
44 | O=[N+]([O-])c1nn(-c2ccccc2)[n+]([O-])c1N1CCN(c2ccccc2)CC1 | inactive
45 | O=C(CSc1nnc(NC(=O)c2c(F)cccc2F)s1)Nc1ccc(F)cc1 | inactive
46 | N#CC1C=Cc2c(ccc3ccccc23)N1C(=O)c1ccccc1 (centres undefined) | inactive
47 | O=C(c1ccc([N+](=O)[O-])o1)N1CCc2ccccc2C1 | inactive
48 | Cc1ccn(-c2ccc(NC(=O)c3cccs3)cc2)n1 | 9.27 µM (active)

Row | SMILES | Potency
49 | NCCCn1c(C(=O)c2cc(Cl)c(N)c(Cl)c2)c2ccccc2[n+]1[O-] | inactive
50 | C=CCn1c(C)cc(C(=O)COc2ccc(C)nc2[N+](=O)[O-])c1C | inactive
51 | CN(C)c1ccc(N=Nc2ccccc2C(=O)O)cc1 | inactive
52 | CN1CCN(c2ccc(NC(=O)c3ccc([N+](=O)[O-])o3)cc2Cl)CC1 | 3.69 µM (active)
53 | O=C(N/N=C\c1ccc([N+](=O)[O-])s1)c1cncc(Br)c1 | 7.36 µM (active)
54 | COC(=O)c1ccc(Cn2cc(C(F)(F)F)cc([N+](=O)[O-])c2=O)cc1 | inactive
55 | Cc1ccc(C2=NCCn3c2c2ccc([N+](=O)[O-])cc2[n+]3[O-])cc1 | inactive
56 | O=[N+]([O-])c1ccc(N=NN(CCO)CCO)cc1 | inactive
57 | Cc1ccc2c(c1)c1nc3ccccc3nc1n2C | inactive
58 | Cc1c(N=Nc2ccc(O)cc2)c(=O)n(-c2ccccc2)n1C | inactive
59 | O=C(NCC1CCCO1)c1ccc([N+](=O)[O-])o1 (centres undefined) | inactive
60 | O=C(Nc1ccc2oc(-c3ccncc3)nc2c1)c1ccc([N+](=O)[O-])o1 | 16.5 µM (active)
61 | CCC(=O)N1CCN(c2ccc(NC(=O)c3ccc([N+](=O)[O-])o3)cc2Cl)CC1 | 3.69 µM (active)
62 | O=[N+]([O-])c1nn(-c2ccc(Cl)cc2)n(O)c1=NCc1ccncc1 | inactive
63 | CCOn1c(=O)c(-c2cccc([N+](=O)[O-])c2)[n+]([O-])c2ccccc21 | inactive
64 | CCC(=O)N1CCN(c2ccc(NC(=O)c3ccc([N+](=O)[O-])o3)cc2)CC1 | 11.7 µM (active)
65 | CN(C(=O)CN1CCN(c2ccc([N+](=O)[O-])cn2)CC1)c1ccccc1 | inactive
66 | N/C(=N\O)c1ccc([N+](=O)[O-])s1 | inactive
67 | CCc1cc(=O)oc2cc(C)cc(OCC(=O)NC3CCN(Cc4ccccc4)CC3)c12 | inactive
68 | CCNc1ccc(N=Nc2c(C)n(C)n(-c3ccccc3)c2=O)cc1 | inactive
69 | COc1ccc(NC(=O)c2ccc([N+](=O)[O-])cc2[N+](=O)[O-])c(OC)c1 | inactive
70 | O=[N+]([O-])c1nn(-c2ccccc2)[n+]([O-])c1N1CCN(c2ccccc2F)CC1 | inactive
71 | O=[N+]([O-])c1cc(S(=O)(=O)N2CCCC2)ccc1N/N=C/c1ccncc1 | inactive
72 | O=C(CSc1ccsc1[N+](=O)[O-])NCCc1ccc(Cl)cc1 | inactive

Row | SMILES | Potency
73 | O=C(Cc1csc(Nc2nc(=S)[nH]c3ccccc23)n1)NCCCN1CCN(c2ccccc2F)CC1 | 16.5 µM (active)
74 | CCOC(=O)C1=C(C)N=c2s/c(=C/c3cccc([N+](=O)[O-])c3O)c(=O)n2C1c1ccc(OC)cc1OC (centres undefined) | inactive
75 | OCCOCCNc1ncnc2c1c(-c1ccccc1)cn2-c1ccccc1 | inactive
76 | O=[N+]([O-])c1nn(-c2ccc3c(c2)OCCO3)n(O)c1=NC1CCCCC1 | inactive
77 | Cc1oc2c(c1C(=O)N1CCOCC1)C(=O)c1ccccc1C2=O | 4.65 µM (active)
78 | CC(C)C(=O)N1CCN(c2ccc(NC(=O)c3ccc([N+](=O)[O-])o3)cc2)CC1 | 5.85 µM (active)
79 | COc1ccc(C(=O)Nc2ccc3[nH]ccc3c2)cc1 | 2.33 µM (active)
80 | CC(=O)c1c(C)n([O-])c2cc(C)ccc2[n+]1=O | inactive
81 | CC(=O)OCON[N+]([O-])=NC(C)C | inactive
82 | O=C(COc1cccnc1[N+](=O)[O-])Nc1c(Cl)cccc1Cl | inactive
83 | COc1ccc(C(=O)c2c3ccccc3[n+]([O-])n2CCCN)cc1 | inactive
84 | CC(=O)Nc1ccc(NS(=O)(=O)c2ccc(C)cc2)c([N+](=O)[O-])c1 | inactive
85 | COc1ccccc1-c1nnc(C2CCN(S(=O)(=O)c3cccc([N+](=O)[O-])c3)CC2)o1 | inactive
86 | COc1ccc(NC(C)C(=O)N/N=C/c2ccc([N+](=O)[O-])s2)cc1 (centres undefined) | inactive
87 | CCOc1cc(C=O)ccc1OCCn1c([N+](=O)[O-])cnc1C | inactive
88 | Cc1ccc(C(=O)c2c3ccc([N+](=O)[O-])cc3[n+]([O-])n2CCCC(N)=O)cc1 | inactive
89 | Cc1cc(NC(=O)c2ccc([N+](=O)[O-])o2)ccc1NC(=O)c1ccco1 | 2.93 µM (active)
90 | COc1ccc(-c2cc3ccccc3oc2=O)cc1NC(=O)c1ccc([N+](=O)[O-])o1 | inactive
91 | CCCc1nc2c(=O)n(C)c(=O)nc-2n(C)n1 | 8.26 µM (active)
92 | COc1ccccc1NC(=O)C(=O)N/N=C/c1ccc([N+](=O)[O-])s1 | inactive
93 | CC(NC(=O)COc1cccnc1[N+](=O)[O-])c1ccc(F)cc1 (centres undefined) | inactive
94 | O=[N+]([O-])c1ccc(-c2nc(C(Cl)Cl)c3ccccc3n2)cc1 | inactive
